Data on 14 molecules can be found in PubChem BioAssay.

Molecules are shown by their SMILES. Values without a mark were called inactive. Activity calls are given as the source filed them. No stated cut-off is given here; in the data, active means inhibition above about 44%; inactive means the rest.

The target in this assay is Steroidogenic factor 1 (Homo sapiens) (UniProt Q13285). Put plainly: inverse agonism at SF1 nuclear receptor – cell-based, luminescence, high throughput, counter-screen for LRH-1 inverse agonist project (AID 651614).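 Further: cells cotransfected with StAR promoter reporter and SF1 expression vector; 0% = vehicle on cells with receptor and 100% = vehicle on cells lacking receptor.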 The conditions noted are these: cell-based SF1 luciferase reporter, at 3.6 µM, active compounds read high.
Steroidogenic factor 1 (Homo sapiens), sequence (Q13285 whole entry, looked up): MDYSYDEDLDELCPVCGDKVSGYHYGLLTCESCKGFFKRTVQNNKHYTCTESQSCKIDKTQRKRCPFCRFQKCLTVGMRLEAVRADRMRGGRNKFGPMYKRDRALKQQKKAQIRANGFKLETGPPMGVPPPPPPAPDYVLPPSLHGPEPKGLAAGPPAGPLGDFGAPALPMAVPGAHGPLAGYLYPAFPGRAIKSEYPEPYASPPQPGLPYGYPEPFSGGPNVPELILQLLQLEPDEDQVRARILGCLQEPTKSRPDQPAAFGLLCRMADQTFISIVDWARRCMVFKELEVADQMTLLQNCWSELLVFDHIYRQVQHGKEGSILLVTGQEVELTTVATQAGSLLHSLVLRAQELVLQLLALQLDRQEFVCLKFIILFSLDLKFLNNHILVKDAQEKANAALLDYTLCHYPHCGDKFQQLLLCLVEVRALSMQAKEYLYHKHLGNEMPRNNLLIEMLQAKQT
For `COC1/C=C/C=C(\C)Cc2cc(O)c(Cl)c(c2)N(C)C(=O)CC(OC(=O)C(C)C)C2(C)OC2C(C)C2CC1(O)NC(=O)O2` (centres undefined), the inhibition is 62.5% (active). As to `CCOC(=O)[C@]12Cc3ccccc3[C@H]1N(C1CCCCC1)C(=O)c1cc(OC)ccc12`, the inhibition is 58.9% (active). For the molecule `COc1ccccc1-n1c(/C=C/c2ccccn2)nc2ccccc2c1=O`, the inhibition is 53.7% (active). Then `N#Cc1c(Br)n(C2OC(CO)C(O)C2O)c2ncnc(N)c12` (centres undefined), with 63.2% (active). Then `Cc1ccc2c(C)c3ccc4ccccc4c3c[n+]2c1`, with 39.4%. For `CC1=C(O)C(=O)C=C2C1=CC=C1C2(C)CCC2(C)C3CC(C)(C(=O)O)CCC3(C)CCC12C` (centres undefined), the inhibition is 96.7% (active). Take `O=[N+]([O-])c1cc(F)c(N2CCCCCC2)cc1N1CCNCC1`: the inhibition is 54.7% (active). As to `COC(=O)C12CCc3c(ccc4cc(OC)ccc34)C1=CC(=O)C2` (centres undefined), the inhibition was 25.3%. Take `CCOC(=O)[C@]12Cc3cc(C)ccc3[C@H]1N(C1CCCCC1)C(=O)c1cc(OC)ccc12`: the inhibition was 78.2% (active). Take `COc1ccc2c(c1)/C(=C/c1cnc[nH]1)C(=O)N2`: the inhibition was 72.9% (active). Turning to `Cc1ccc(-n2nc(C)cc2NC(=O)COc2cc(C)cc3oc(=O)c4c(c23)CCC4)cc1`, the inhibition is 61.2% (active). Take `Cc1cc(S(=O)(=O)NC(C)C)ccc1OCC(=O)N1CCN(Cc2ccc3c(c2)OCO3)CC1`: the inhibition was 40%. Then `COc1cc2c(cc1OC)[C@@H]1C(=O)c3ccc4c(c3O[C@@H]1CO2)C[C@H](C(C)C)O4`, with 61.4% (active); and `CC(C)(C)c1ccc(CSc2cnn(C(C)(C)C)c(=O)c2Cl)cc1`, with 63.8% (active).
